Bioassay records from PubChem.
MIN6 prolif = inducers of MIN6 beta-cell proliferation, primary screen, ATP luminescence, uHTS | 330,000 compounds, 0.29% hits | proliferation, % at 10 µM | MIN6 cells proliferation, ATPlite luminescence, 48 h; cells starved in 0.2% serum; 100% = growth in 10% serum;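 active = compounds whose signal lies at least 3.5 SD above the mean of all wells on their plate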;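 note: 0% = DMSO-treated cells in low-serum medium and 100% = 10% serum control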
JMJD2C inh = inhibitors of GASC-1 histone demethylase, primary screen, biochemical, fluorescence, DELFIA europium; Lysine-specific demethylase 4C (Homo sapiens), Q9H3R0; GST-JMJD2C(1-420) H3K9me3 demethylation; inhibition, % at 2.35 µM; 330,000 compounds, 0.069% hits; AID 2099, 2009;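 active = more than half of a compound's replicate wells show inhibition beyond 50%, single wells judged on their own value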;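 note: signal counts dimethyl H3K9 product captured on neutravidin plate; 0% = median of DMSO wells and 100% = 0.3 times that DMSO median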
Target sequence (Q9H3R0 1-420 limits assumed): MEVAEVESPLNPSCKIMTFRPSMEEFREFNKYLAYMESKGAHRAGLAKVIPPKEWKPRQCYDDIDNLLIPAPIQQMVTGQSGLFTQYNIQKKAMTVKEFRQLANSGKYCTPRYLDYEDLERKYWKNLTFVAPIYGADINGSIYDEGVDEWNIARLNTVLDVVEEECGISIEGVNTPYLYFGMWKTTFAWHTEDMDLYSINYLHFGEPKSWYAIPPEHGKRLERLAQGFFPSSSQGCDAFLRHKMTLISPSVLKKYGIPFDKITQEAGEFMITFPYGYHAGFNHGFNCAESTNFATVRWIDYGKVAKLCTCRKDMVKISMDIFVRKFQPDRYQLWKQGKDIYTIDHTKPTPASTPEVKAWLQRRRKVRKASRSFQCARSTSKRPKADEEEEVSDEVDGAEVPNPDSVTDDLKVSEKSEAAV
SMARCA2 act = SMARCA2 (BRM) function activators, primary screen, cell-based, luminescence, high throughput; activation, % at 9.1 µM; AID 652017, 2013; 370,000 compounds, 1% hits; MG213 cells, MMTV-luciferase reporter, dexamethasone, overnight; in the data active = activation above about 7.8%;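 note: 0% = vehicle wells and 100% = reference activator wells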
Exocytosis inh = LAMP-1 surface exposure blockers, TALL-104 cells – cell-based, flow cytometry, MLPCN library, primary screen | TALL-104 LAMP-1 surface exposure; cells stimulated with thapsigargin and PMA | inhibition, % at 10 µM | 360,000 compounds, 0.66% hits;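 active = inhibition above about 55%, limit read from the data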
PfM18AAP inh = PfM18AAP inhibitors, malaria aminopeptidase, primary screen, biochemical, QFRET, recombinant enzyme; 290,000 compounds, 1.2% hits; AID 1822, 2009; M18 aspartyl aminopeptidase (Plasmodium falciparum 3D7); inhibition, % at 7.35 µM; H-Glu-NHMec fluorogenic cleavage;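 active = inhibition above the campaign mean inhibition over all tested compounds plus 3 SD, cut at about 28% in these data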;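 note: 0% = plate median of test compound wells and 100% = 2 mM ZnCl2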
ALR H2O2 inh = inhibitors of human ALR sulfhydryl oxidase, primary screen, biochemical, H2O2 detection, HRP-luminol luminescence, single point; FAD-linked sulfhydryl oxidase ALR (Homo sapiens), P55789; purified ALR, DTT oxidation; inhibition, % (no concentration beside the values); 290,000 compounds, 3.8% hits;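 active = mean replicate inhibition above about 79%, with every replicate also reaching it, limit read from the data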
Target sequence (P55789 whole entry, looked up): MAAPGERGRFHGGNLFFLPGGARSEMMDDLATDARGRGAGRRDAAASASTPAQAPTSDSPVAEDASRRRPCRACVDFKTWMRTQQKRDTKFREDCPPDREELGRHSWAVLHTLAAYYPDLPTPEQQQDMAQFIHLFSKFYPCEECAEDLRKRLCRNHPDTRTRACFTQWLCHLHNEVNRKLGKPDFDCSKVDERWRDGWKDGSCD
* = called active by the depositor; . = no result given. In the library only some 5.4% were active in any assay of this set; here they are far more common.

SMILES	MIN6 prolif	JMJD2C inh	SMARCA2 act	Exocytosis inh	PfM18AAP inh	ALR H2O2 inh
CCOC(=O)[C@@]12CN(C(=O)OC(C)(C)C)CC=C1N(Cc1ccc(OC)cc1)C(=O)[C@H]2CC(=O)NCC1CCCCC1	.	.	-2.5	.	.	.
COc1cc(C)c(S(=O)(=O)N2CCCC2)cc1C(C)C	0.0	-19.6	2.2	-1.3	-4.5	0.5
Fc1ccc(-c2csc3ncnc(N4CCN(Cc5ccccc5)CC4)c23)cc1	-6.1	1.8	1.0	1.0	2.1	6.5
C/C(CCc1oc2ccccc2c1-c1ccc(C)o1)=N/O	-1.5	2.4	0.6	73.6*	-40.9	1.7
CC1CCC2(CC1)CCN(CCCOC(=O)Nc1ccc3c(c1)OCO3)C2=O (configuration not stated)	.	.	-1.7	.	.	.
NC(=O)C1CCCN(C(=O)CCc2nnc(C3(c4ccc(Cl)cc4)CCC3)o2)C1 (configuration not stated)	2.8	-4.2	1.9	1.8	-1.0	-0.7
Cc1ccc(N2CCC(N3CCN(C)C(CCO)C3)CC2)cc1 (configuration not stated)	-2.5	12.6	-2.0	3.5	-2.4	98.8*
COCCCNC(=O)C[C@H]1C[C@@]2(C(=O)OC)C(=C[C@H](C(C)C)O[C@@H]2C2CC2)N(Cc2ccc3c(c2)OCO3)C1=O	.	.	0.1	.	.	.
CCOC(=O)c1ccc2c(c1)[nH]c(=S)n2CC	-0.7	7.4	3.0	3.7	0.0	83.1*
Cn1c2c(c(=O)n(C)c1=O)CN(CCCN1CCOCC1)CN2	-0.8	53.4*	-4.0	-3.0	14.8	-27.6
Cc1ccc(-c2nnc3n2N=C(c2ccc4ccccc4c2)CS3)cc1	.	.	-3.7	.	.	.
COC(=O)[C@]12C[C@H](CC(=O)N3CCSCC3)C(=O)N(CCC3=CCCCC3)C1=C[C@H](C(C)C)O[C@@H]2C1CC1	.	.	7.2	.	.	.
CCN(CC)S(=O)(=O)c1cccc(C(=O)N/N=C/c2ccc(OC)c(O)c2)c1	1.4	-8.0	-0.5	-2.7	-3.0	96.6*
Cc1cccc(-c2cccc3c4c([nH]c23)[C@@H]2C[C@H](N(C)C(=O)c3ccccc3C)[C@H]([C@H](C)O)CN2CC4)c1	.	.	4.0	.	.	.
O=C(O)c1cccc(NC(=S)N/N=C/c2cccnc2)c1	-3.5	-1.5	2.7	-5.2	27.0	25.2
COCCCNC(=O)c1nnn2c1nc(N)c1cc(Cl)ccc12	.	.	-1.4	.	.	.
O=C(Nc1ccccc1)C1CCCCC1	-2.5	-22.1	-4.5	1.4	-7.0	7.4
CC(=O)NN1C(=O)c2ccccc2NC1c1ccccn1 (configuration not stated)	0.0	20.5	-1.9	-2.9	39.8*	-1.6
COc1ccc2[nH]c3c(Cl)ncnc3c2c1	1.0	-2.6	0.5	1.5	-3.3	46.5
Nc1nnc(SCC(=O)c2ccc([N+](=O)[O-])cc2)s1	-1.2	13.4	3.5	0.3	-7.3	97.8*
C=CCc1cccc(CNc2ccc(Br)cc2)c1O	0.1	-2.3	-2.8	-3.5	-10.0	98.4*
Cc1ccc(-c2cc(-c3n[nH]c(=S)o3)c3ccccc3n2)cc1	.	11.2	-2.8	-2.8	-22.5	98.3*
Cc1ccc(-n2c(CCC(=O)O)ccc2-c2cccs2)cc1	-3.5	0.8	1.6	3.4	-11.4	94.2*
N#CC(C#N)=C1C=CC=CN1/C(=C\c1ccccc1Cl)C(=O)c1ccccc1	.	3.0	3.0	67.7*	3.0	.
CCOC(=O)c1sc(NC(=O)CSC(=S)N2CCN(C)CC2)nc1C	-2.7	-15.9	1.3	-5.8	9.1	98.8*
SMILES	MIN6 prolif	JMJD2C inh	SMARCA2 act	Exocytosis inh	PfM18AAP inh	ALR H2O2 inh
O=S(=O)(Nc1ccc2c(c1)OCO2)c1ccc(F)c(F)c1	-6.0	.	2.4	-1.3	.	88.4*
C/C(CCc1ccccc1)=N\NC(=S)NCCc1ccccc1	-6.2	-5.8	0.5	90.8*	0.3	0.5
CC1CCCN(C(=O)Nc2ccc([N+](=O)[O-])cc2)C1 (configuration not stated)	.	.	1.7	.	.	.
Cc1cccc(C2CN(C)CCc3c2cc(O)c(O)c3Cl)c1 (configuration not stated)	-8.0	.	-2.4	3.6	.	98.3*
COC(=O)c1[nH]c2ccc(C)cc2c1NC(=O)CN1CCc2cc(OC)c(OC)cc2C1	-1.6	-1.6	1.0	1.8	-1.1	-2.3
COc1cccc(NC(=O)CSc2nnc(Cc3ccc(C)cc3)c(=O)n2N)c1	-1.1	-0.9	-1.3	6.2	.	98.5*
O=C(NCc1nnc2c(C(F)(F)F)cc(Cl)cn12)c1ccc(Br)o1	7.3	-1.3	-3.4	-8.1	2.8	1.7
COc1cc(SC)ccc1C(=O)Nc1c(Cl)cncc1Cl	-1.3	-15.6	-1.8	2.4	1.4	76.6*
COc1ccc(/C=N/NC(=O)c2cccnc2)cc1O	-2.0	-6.5	-0.7	0.9	2.2	87.6*
Cn1c(=O)c2c(c3ccccc31)OC(C)(C)C=C2	.	.	-0.7	.	.	.
Cc1ccc(NC(=O)CSc2ncnc3ccccc23)cc1S(=O)(=O)N1CCOCC1	0.1	0.4	-6.1	24.7	4.5	98.6*
COc1ccc(-c2nn(CCC(=O)O)cc2CCC(=O)O)cc1	-1.0	-3.9	2.6	3.5	3.3	-4.1
Cc1ccc[n+](-c2nc([O-])sc2/C=N/Nc2ccc([N+](=O)[O-])cc2)c1	-1.1	-6.0	5.8	6.9	-4.2	91.9*
Cn1c(C(=O)NCc2cccnc2)cc2sc(Cl)cc21	1.9	2.8	.	-1.2	7.2	94.1*
CCc1nnn2c1Cn1c3ccccc3c(=O)n1[C@@H](C(C)C)C2	.	.	-1.4	.	.	.
Cc1cc(C(=O)N/N=C/c2ccco2)c2ccccc2n1	-2.9	-14.9	0.8	-1.1	0.6	-5.3
COC(=O)[C@]1(CC(C)C)N[C@H](c2ccc(-c3ccccc3)cc2)[C@@H]2C(=O)N(C)C(=O)[C@@H]21	-0.2	.	1.4	0.3	.	1.3
